Bioassay records: PubChem, National Center for Advancing Translational Sciences (NCATS)
This is a sample that favours compounds with a hit; in the whole collection about 7.8% have one here.
MARV entry inh – blocks Marburg virus binding to or entry into cells | Marburg virus pseudotyped entry inhibition, cell reporter | Potency, µM (titrated, usually from 37.8 µM), most hits filed as inhibitors | hit rate 1.8% among 300,000 | AID 540276; calls by dose curve; tested in HEK293 cells
HCMV antiviral – blocks human cytomegalovirus replication. hit rate 4.5% among 410,000. HFF cells, HCMV-luciferase reporter, 72 h; hits give low values. activity change, negative = inhibition, % at 57.5 µM. AID 1259415; in the data active means activity change below about -60%; inconclusive means no clear call, values can overlap the other calls; inactive means above about -39%
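Cell-based, HFFs, 1000 cells/well, 16 h 37C; cpds in DMSO + HCMV-luc, MOI 1 PFU/cell; 72 h 37C; OneGlo luminescence after 5 min RT; norm. to buffer vs Salinomycin 10uM.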
HCV inh – blocks hepatitis C virus; Huh7.5.1 HCVcc-Cre infection, luciferase reporter, 44 h; Potency, µM (doses to about 41.8 µM), actives largely listed as inhibitors; hit rate 3.4% among 340,000; active means well fitted inhibition curve with a large enough effect; inconclusive means small, poorly fitted or top-dose-only effect, or another doubt; inactive means no such curve, though single readings can be large or run the other way
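Infectious HCV cell culture screen: compound-treated cells (1,000/well, pre-plated 4 h) are infected with HCVcc-Cre at roughly 0.5 moi and grown 44 h. Infection is quantified by luciferase signal after 15 min substrate incubation at room temperature.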
LASV entry inh – Lassa virus entry inhibition | Lassa virus pseudotype entry inhibition, cell reporter | Potency, µM (series often up to 37.9 µM), actives largely listed as inhibitors | hit rate 1.2% among 300,000; calls by dose curve; tested in HEK293 cells; further: nearly all actives have a fitted effect of over 50% in size
Vaccinia mCherry – vaccinia inhibition (mCherry reporter); Vaccinia virus mCherry reporter infection, fluorescence; Potency, µM (top dose mostly 36.5 µM), hits mostly inhibitors; hit rate 0.63% among 310,000; AID 720579; calls by dose curve; tested in A549 cells; further: nearly all actives have a fitted effect of over 35% in size
VACV Venus inh – inhibitors of vaccinia virus (Venus reporter) | Vaccinia virus Venus reporter expression, fluorescence | Potency, µM (series often up to 36.5 µM), usual class: inhibitors | hit rate 0.46% among 330,000 | AID 720580; calls by dose curve; tested in A549 cells; further: nearly all actives have a fitted effect of over 30% in size
Of the large screens only hits and unclear results are named; the others gave an inactive call.

CN(C)CCCNC(=O)/C(=C/c1ccc(-c2ccc([N+](=O)[O-])cc2)o1)NC(=O)c1ccccc1	HCV inh inconclusive (no result: MARV entry inh, LASV entry inh, Vaccinia mCherry, VACV Venus inh)
CCOc1ccc(CCNC(=O)COC(=O)/C=C/c2ccc(OCC#N)c(OC)c2)cc1OCC	none
COc1cc(C2C(=O)N(C3CCCCCC3)CC(=O)N2CCc2ccccc2)ccc1OC(C)C (stereo not given)	none (no result: MARV entry inh, HCV inh)
CCOc1cc(C(=O)Nc2ccc3oc(-c4ccc(CC)cc4)nc3c2)cc(OCC)c1OCC	none (no result: MARV entry inh, HCV inh)
CNC(=S)N(C)/N=C1/C(=O)N(Cc2c(Cl)cccc2Cl)c2ccccc21	MARV entry inh inconclusive, HCV inh 13µM, LASV entry inh inconclusive
CCn1c(-c2ccccc2F)nc2cc(NC(C)=O)cc(C(=O)NCC3CCOCC3)c21	none (no result: MARV entry inh, HCMV antiviral, HCV inh, LASV entry inh)
N=c1sccn1CC(=O)Nc1cccc(S(=O)(=O)N2CCCCCC2)c1	MARV entry inh inconclusive, HCV inh 10µM (no result: Vaccinia mCherry, VACV Venus inh)
COc1ccc(NC(=O)N2c3ccc(OC)cc3[C@@H](NCc3ccc(C)o3)[C@H](C)[C@H]2c2ccccc2)cc1	none (no result: MARV entry inh, HCV inh, LASV entry inh, Vaccinia mCherry, VACV Venus inh)
CCc1ccc(-c2nc(CN3CCC(C(=O)NCc4ccc(F)cc4)CC3)c(C)o2)cc1	MARV entry inh 21µM, HCV inh 18µM, LASV entry inh inconclusive (no result: Vaccinia mCherry, VACV Venus inh)
COc1ccc2c(c1)-c1c(ssc1=S)C(C)(C)N2S(=O)(=O)c1ccc(C)cc1	MARV entry inh inconclusive, HCV inh inconclusive, LASV entry inh inconclusive, Vaccinia mCherry inconclusive, VACV Venus inh inconclusive
COc1ccc(C(CC(=O)Nc2ccccc2OC)n2cccc2)cc1 (stereo not given)	MARV entry inh inconclusive, Vaccinia mCherry inconclusive
CC(C)Cc1nn2c(=O)cc(COC(=O)c3ccccc3NC(=O)c3ccccc3)nc2s1	none (no result: MARV entry inh, HCV inh)
O=C(COc1ccccc1Cl)Nc1cccc(S(=O)(=O)N2CCCC2)c1	HCMV antiviral inconclusive, HCV inh 10µM (no result: MARV entry inh, LASV entry inh, Vaccinia mCherry, VACV Venus inh)
COCC(C)n1c(C)cc(C(=O)COC(=O)c2c(NC(C)=O)sc(C)c2C)c1C (stereo not given)	MARV entry inh 2.59µM, HCV inh inconclusive, LASV entry inh inconclusive
CC(=O)c1c(C)[nH]c(C(=O)CSc2nnc(-c3ccco3)o2)c1C	MARV entry inh 11µM, HCV inh inconclusive, LASV entry inh inconclusive
COc1cc(CCC(=O)Nc2ccc(C)c(S(=O)(=O)N3CCCCCC3)c2)cc(OC)c1OC	MARV entry inh inconclusive, HCMV antiviral -70.0, HCV inh 7.94µM, LASV entry inh inconclusive, Vaccinia mCherry inconclusive
COc1ccccc1CN1CCCC(n2cc(C(=O)N3CCCCC3)nn2)C1 (stereo not given)	none (no result: MARV entry inh, HCMV antiviral, HCV inh, LASV entry inh)
COc1ccc(Cn2c(O)cc(=O)[nH]c2=O)cc1	HCMV antiviral -87.8
Cc1cc(C)nc(NCCCc2ccccc2)n1	none
COc1ccccc1OCCNC(=O)c1cc(C2CC2)nc2c1cnn2C(C)C	HCV inh 1.3µM
COc1ccc(NC(=S)NC2CC3CCCC(C2)N3C2CC2)cc1 (stereo not given)	MARV entry inh inconclusive, HCMV antiviral inconclusive, HCV inh inconclusive (no result: Vaccinia mCherry, VACV Venus inh)
COCCCNCCCCOc1ccc(Br)cc1C	MARV entry inh 13µM, HCV inh 11.2µM, LASV entry inh inconclusive
CCOC(=O)Cc1csc(Nc2ccc(Cl)cc2)n1	HCMV antiviral -72, HCV inh inconclusive (no result: MARV entry inh, LASV entry inh)
CCOC(=O)C1CCN(C(=O)Cn2ncc3c4ccccc4n(Cc4ccccc4F)c3c2=O)CC1	none (no result: HCV inh)
O=C(OCn1ncc(Br)c(Br)c1=O)c1ccc(F)cc1	MARV entry inh 5.62µM, HCV inh inconclusive, LASV entry inh 12.6µM, Vaccinia mCherry 11.2µM, VACV Venus inh 10µM (no result: HCMV antiviral)
Cc1csc2ncnc(NNC(=O)c3ccc(Cl)cc3)c12	MARV entry inh inconclusive, HCV inh 7.94µM, LASV entry inh inconclusive
CC(=O)c1c(C)[nH]c(C(=O)OCc2c(F)cccc2Cl)c1C	MARV entry inh inconclusive, HCMV antiviral -62, HCV inh 10µM, LASV entry inh inconclusive, Vaccinia mCherry inconclusive
COc1ccc(CN2CCN(C(=O)C3CCC(CNS(=O)(=O)c4ccccc4)CC3)CC2)c(OC)c1OC (stereo not given)	MARV entry inh inconclusive, HCMV antiviral -101.6, HCV inh 3.55µM
Cc1cc(N/N=C/c2ccc(Cl)cc2Cl)nc(NCc2ccccc2)n1	MARV entry inh inconclusive, HCV inh inconclusive, VACV Venus inh inconclusive
c1ccc(-c2oc3ncnc(NCCCN4CCOCC4)c3c2-c2ccccc2)cc1	MARV entry inh inconclusive, HCV inh 5.62µM (no result: Vaccinia mCherry, VACV Venus inh)
CC(C)[C@H](NC(=O)OCc1ccccc1)C(=O)OCC(=O)N1CCN(c2ccccc2)CC1	LASV entry inh inconclusive
Cc1cccc(N2CCN(C(=O)c3cn(C)c4ccc(S(=O)(=O)N(C)C)cc4c3=O)CC2C)c1 (stereo not given)	none (no result: HCV inh)
CC1CCc2nc(NC(=O)c3cc(C(C)(C)C)nn3C)sc2C1 (stereo not given)	none (no result: MARV entry inh, LASV entry inh, Vaccinia mCherry, VACV Venus inh)
C=CC[C@@H]1C=C[C@@H](Oc2ccc(OC)cc2)[C@H](COC(=O)c2ccc(Br)cc2)O1	none (no result: HCMV antiviral, HCV inh, LASV entry inh, Vaccinia mCherry, VACV Venus inh)
COc1cccc([C@H]2Oc3ccc(OC)cc3/C(=N\O[C@H](C)c3cn([C@H](CO)Cc4ccccc4)nn3)[C@@H]2O)c1	none (no result: HCMV antiviral, HCV inh, LASV entry inh, Vaccinia mCherry, VACV Venus inh)
Cc1ccc(Cl)cc1NC(=O)c1sc(-n2nc(C)c(Cc3ccc4c(c3)OCO4)c2C)nc1C	none (no result: HCV inh)
COc1cc(C(=O)N2CCCN(c3nc4cc(C)ccc4cc3C#N)CC2)cc(OC)c1OC	MARV entry inh inconclusive, HCV inh inconclusive (no result: Vaccinia mCherry, VACV Venus inh)
COc1ccc(NC(=O)COCC(=O)Nc2ccc(C)cc2)cc1	none (no result: MARV entry inh, LASV entry inh, Vaccinia mCherry, VACV Venus inh)
Cc1cccc(NC(=O)c2cccc(N3CCCS3(=O)=O)c2)c1	LASV entry inh inconclusive (no result: MARV entry inh, HCV inh)
Cc1ccccc1C(=O)N1CCN(c2ncnc3c2cnn3-c2ccccc2)CC1	MARV entry inh inconclusive, HCMV antiviral inconclusive, HCV inh 7.9µM (no result: Vaccinia mCherry, VACV Venus inh)
